A short description of the assay: NCI Yeast Anticancer Drug Screen. Data for the mlh1 strain (AID 171).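 Note: 0% = growth of vehicle-treated control cultures of the same strain.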 To be noted: S. cerevisiae mlh1 strain growth inhibition, stronger effect = higher value. As to the method:
Growth inhibition of yeast strains with defined genetic alterations is measured as a screen for potential anti-cancer activity. Selected strains with alterations in DNA damage repair or cell cycle control were exposed to compounds and growth inhibition was measured relative to vehicle treated controls. The strain used in this assay is mlh1

Compounds without any hit were thinned out: in the full panel of roughly 79,000, 15% have a hit. Values without a mark were called inactive. Active and inactive are the calls of the source. Cut-off read from the data, not from the text of the source: active = growth inhibition above about 70%; inactive = the rest.

For `c1cc2ccc3cc4ncccc4c4ccc(c1)c2c34`, the growth inhibition was -2% (at 1.2 µM); 0% (at 3.7 µM); 22% (at 11.0 µM); 83% (active) (at 33.0 µM); 88% (active) (at 100.0 µM).

With `O=C(CCCN1CCC2(CC1)OC(=O)N(c1ccccc1)C2=O)c1ccccc1`, the growth inhibition runs as follows: (at 1.2 µM) 35%; (at 3.7 µM) 66%; (at 11.0 µM) 71% (active); (at 33.0 µM) 70% (active); (at 100.0 µM) 73% (active).

In the case of `CN(C)CCC(=O)c1c[nH]c2ccccc12`, the growth inhibition was -61% (at 1.2 µM); -74% (at 3.7 µM); -56% (at 11.0 µM); -20% (at 33.0 µM); 37% (at 100.0 µM).

For `CCCCOc1ccc(Nc2c3ccccc3nc3ccccc23)cc1`, the growth inhibition is, setting by setting: (at 1.2 µM) -39%; (at 3.7 µM) -34%; (at 11.0 µM) 34%; (at 33.0 µM) 98% (active); (at 100.0 µM) 74% (active).

With `NCC(O)CSCc1ccc(Cl)cc1` (stereo not given), the growth inhibition by setting is: (at 1.2 µM) -5%; (at 3.7 µM) -4%; (at 11.0 µM) -4%; (at 33.0 µM) -1%; (at 100.0 µM) 22%.

As for `O=C(O)[C@H]1[C@@H](C2CCCCC2)O[C@@H](C2CCCCC2)O[C@H]1C(F)(F)F`, the growth inhibition was -3% (at 1.2 µM); -1% (at 3.7 µM); -4% (at 11.0 µM); -5% (at 33.0 µM); 3% (at 100.0 µM).

For `O=S(=O)(O)CC[S][Sn]([S]CCS(=O)(=O)O)([c]1ccccc1)[c]1ccccc1`, the growth inhibition (at 1.2 µM) is -35%; the growth inhibition (at 3.7 µM) is 11%; the growth inhibition (at 11.0 µM) was 89% (active); the growth inhibition (at 33.0 µM) is 95% (active); the growth inhibition (at 100.0 µM) was 96% (active).

Consider `Cc1ccc(C(C)C)c(C(=C2C=CC(=[N+](C)C)C=C2)c2c(C(C)C)ccc(C)c2O)c1O`, for which the growth inhibition is, setting by setting: (at 1.2 µM) 0%; (at 3.7 µM) 8%; (at 11.0 µM) 97% (active); (at 33.0 µM) 96% (active); (at 100.0 µM) 84% (active).

The record behind these values is PubChem BioAssay (NCI).
